Bioassay records: PubChem BioAssay, National Center for Advancing Translational Sciences (NCATS)
Rows were chosen to be rich in hits. Some 21% of all compounds tested hit in one or more screens of this group.
Gal4-VP16 FLuc: Gal4-VP16 reporter inhibition counter-screen; Potency, µM (doses to about 53.6 µM), inactives show top-dose activity, negative = inhibition, hits mostly inhibitors; 3.5% of 310,000 active; Drosophila S2 Gal4-VP16 UAS-luciferase, luminescence, 20 h;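 further: Gal4-VP16 expression switched on by copper sulfate through the metallothionein promoter; potency means the concentration at half of the fitted maximal effect; nearly all actives have a fitted effect of over 50% in size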
RORgamma inh: inhibitors of mouse ROR gamma transcriptional activity | Drosophila S2 Gal4-RORgamma UAS-luciferase reporter, 20 h | AID 2551 | Potency, µM (titrated, usually from 53.6 µM), for the others: top-dose activity change, negative = inhibition, most hits filed as inhibitors | P51450 | 5.4% of 310,000 active; further: potency means the concentration at half of the fitted maximal effect; nearly all actives have a fitted effect of over 60% in size
Target sequence (P51450 whole entry, looked up, the tested form may be a part): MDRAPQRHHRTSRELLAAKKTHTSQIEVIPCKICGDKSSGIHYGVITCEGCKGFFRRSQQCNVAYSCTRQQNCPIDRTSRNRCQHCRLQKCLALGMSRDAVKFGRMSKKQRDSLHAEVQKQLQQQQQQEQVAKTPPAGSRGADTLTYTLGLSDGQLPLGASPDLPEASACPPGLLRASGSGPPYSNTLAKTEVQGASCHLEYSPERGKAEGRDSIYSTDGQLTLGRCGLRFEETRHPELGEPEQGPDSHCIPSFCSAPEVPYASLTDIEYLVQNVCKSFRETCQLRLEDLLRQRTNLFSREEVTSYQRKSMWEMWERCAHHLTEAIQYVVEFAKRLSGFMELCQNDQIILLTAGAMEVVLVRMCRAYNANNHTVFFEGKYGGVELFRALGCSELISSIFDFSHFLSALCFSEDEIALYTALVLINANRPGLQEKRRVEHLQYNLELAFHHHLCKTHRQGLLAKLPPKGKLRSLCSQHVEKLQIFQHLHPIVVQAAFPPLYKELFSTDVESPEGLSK
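Luminescence from a UAS-regulated Photinus luciferase reporter in stably transfected Drosophila Schneider cells is measured; decreased signal marks ROR gamma inhibition. Fusion expression is induced by 700 uM copper sulfate for 20 hr.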
ELG1 repair inh: blocks ELG1-dependent DNA repair in HEK293T cells. HEK293T ELG1-luciferase reporter, luminescence, 16 h; DNA damage induced by 5-fluorouridine. Potency, µM (titrated, usually from 46.1 µM), without a hit: at the top dose activity change, negative = inhibition, hits mostly inhibitors. 2.3% of 330,000 active; further: potency means the concentration at half of the fitted maximal effect; nearly all actives have a fitted effect of over 55% in size
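Reporter activity after DNA damage by 5-fluorouridine is monitored. Compound-treated cells incubate 16 hr at 37 °C, then ONE-Glo is added for 30 min before luminescence reading.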
IL-1B inflam inh: inhibitors of inflammasome signaling (IL-1 beta secretion); 4.7% of 360,000 active; THP-1 LPS/ATP IL-1B secretion, AlphaLISA, 16 h; active compounds read low; activity change, % at 57.5 µM; AID 743279; in the data active means activity change below about -50%; inconclusive means mostly about -30% to -49%
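Secreted IL-1B measured by AlphaLISA bead assay after 16 h compound exposure of THP-1 cells; compounds (final up to 57.5 uM) added 1 h before LPS (250 ng/mL) and ATP (1.25 mM) stimulation; lower signal means less secretion.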
TDP1 cell CPT: growth inhibition of DT40 Tdp1-/-;hTDP1 cells with camptothecin (screen for TDP1 inhibitors); Potency, µM (series often up to 46.2 µM), inactives show at the top dose activity change, negative = growth inhibition, usual class: inhibitors; AID 686979; chicken DT40 Tdp1-/-;hTDP1 cells + 20 nM CPT, ATP luminescence, 48 h; 12% of 420,000 active; further: potency means the concentration at half of the fitted maximal effect; nearly all actives have a fitted effect of over 55% in size
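Cell growth measured by CellTiter-Glo luminescence after a minimum 48 h, 37 C compound exposure with 20 nM CPT in Tdp1-knockout DT40 cells stably expressing hTDP1, seeded 400/well; qHTS titration format.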
DT40 TDP1 no CPT: qHTS for Inhibitors of human tyrosyl-DNA phosphodiesterase 1 (TDP1): qHTS in cells in absence of CPT. DT40 Tdp1-/- hTDP1 cells, no CPT, ATP luminescence, 48 h. Potency, µM (titrated, usually from 46.2 µM), inactives show at the top dose activity change, negative = growth inhibition, most hits filed as inhibitors. 15% of 420,000 active; further: potency means the concentration at half of the fitted maximal effect; nearly all actives have a fitted effect of over 55% in size
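Stably hTDP1-transfected Tdp1-null chicken DT40 cells were treated with library compounds minus camptothecin and grown for at least 48 hr at 37 °C, after which cellular ATP was quantified by luminescence.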
The depositor's hits bear a star; ! = not confirmed by another sample. Unless noted, the call rests on the fitted dose curve; in most records, active means well fitted curve in the direction sought with a large enough effect; inconclusive means small, poorly fitted or top-dose-only effect, or another doubt; inactive means no such curve, though single readings can be large; an effect the other way counts as inactive or inconclusive. On the % scale 0 is the no-effect control and ±100 the full control effect.

How did O=C(Nc1nc(-c2cccs2)cs1)c1ccc(S(=O)(=O)N2CCCC2)cc1 do in these assays?
Gal4-VP16 FLuc: 3%; RORgamma inh: 34%; ELG1 repair inh: 16µM*; IL-1B inflam inh: -72*; TDP1 cell CPT: inconclusive; DT40 TDP1 no CPT: inconclusive

What do the screens show for `COc1ccc2nc(NC(=O)C(NS(=O)(=O)c3cccc4nsnc34)C(C)C)sc2c1` (stereo not drawn)?
Gal4-VP16 FLuc: 11µM*; RORgamma inh: inconclusive; ELG1 repair inh: 0%; IL-1B inflam inh: 44; TDP1 cell CPT: -18%; DT40 TDP1 no CPT: inconclusive

What do the screens show for `Cc1cccc(CNC(=O)c2c3n(c(C)cc2=O)-c2ccccc2SC(c2ccsc2)C3)n1` (stereo not drawn)?
TDP1 cell CPT: -22%; DT40 TDP1 no CPT: -13%

How did COCCn1c(CNC(=O)c2cc(OC)c(OC)c(OC)c2)nc2cccnc21 do in these assays?
TDP1 cell CPT: -18%; DT40 TDP1 no CPT: -13%

How did S=C(N/N=C/c1ccccc1)N1CCOCC1 do in these assays?
Gal4-VP16 FLuc: 2.5µM*; RORgamma inh: 0.4µM*; ELG1 repair inh: inconclusive; IL-1B inflam inh: 24; TDP1 cell CPT: inconclusive; DT40 TDP1 no CPT: inconclusive

What do the screens show for `COC(=O)C(CCSC)NC(=O)c1c(C)oc2ncn(CC(C)C)c(=O)c12` (stereo not drawn)?
TDP1 cell CPT: -26%; DT40 TDP1 no CPT: 13µM*

Results for Cc1ccc(CCNC(=O)CCCn2nc(C)c3c(C)n(-c4ccc(C)cc4)nc3c2=O)cc1 ?
Gal4-VP16 FLuc: -12%; RORgamma inh: 4%; ELG1 repair inh: -1%; IL-1B inflam inh: -4; TDP1 cell CPT: 15µM*; DT40 TDP1 no CPT: inconclusive

How did Clc1cccc(C2=NC(c3cccs3)=Nc3ccc(Br)cc3N2)c1 do in these assays?
TDP1 cell CPT: 16µM*; DT40 TDP1 no CPT: 15µM*

What do the screens show for `COc1cccc(C(O)c2nc(-c3cccc(CO)c3)cs2)c1` (stereo not drawn)?
IL-1B inflam inh: 0; TDP1 cell CPT: inconclusive; DT40 TDP1 no CPT: inconclusive

What do the screens show for `Cc1cc(NC(=NC2CC2)c2ccccc2)n(-c2ccccc2)n1`?
Gal4-VP16 FLuc: -19%; RORgamma inh: -35%; ELG1 repair inh: 0%; IL-1B inflam inh: -13; TDP1 cell CPT: -3%; DT40 TDP1 no CPT: -6%

What do the screens show for `Cn1c(=O)c2c(nc(CN3CCN(Cc4ccccc4)CC3)n2Cc2cccc(Cl)c2)n(C)c1=O`?
Gal4-VP16 FLuc: 1%; RORgamma inh: 3%; ELG1 repair inh: 12µM*; IL-1B inflam inh: -20; TDP1 cell CPT: 23µM*; DT40 TDP1 no CPT: 16µM*

Results for Cc1cc(=O)[nH]c(N2CCOCC2)n1 ?
Gal4-VP16 FLuc: -2%; RORgamma inh: 3%; ELG1 repair inh: 4%; IL-1B inflam inh: 13; TDP1 cell CPT: 0%; DT40 TDP1 no CPT: -5%

What do the screens show for `O=C(/C=C/c1ccccc1)NCCSCc1ccccc1`?
Gal4-VP16 FLuc: 13µM*; RORgamma inh: inconclusive; ELG1 repair inh: inconclusive; IL-1B inflam inh: 9; TDP1 cell CPT: inconclusive; DT40 TDP1 no CPT: inconclusive

What do the screens show for `COC(=O)C1=C(C(=O)OC)C2C=CC1C1C(OC(C)=O)C(OC(C)=O)C21` (stereo not drawn)?
IL-1B inflam inh: 13; TDP1 cell CPT: -21%; DT40 TDP1 no CPT: -19%

Results for Cc1occc1C(=O)Nc1cccc(Cl)c1Cl ?
Gal4-VP16 FLuc: inconclusive; RORgamma inh: 1%; ELG1 repair inh: inconclusive; IL-1B inflam inh: 0; TDP1 cell CPT: -1%; DT40 TDP1 no CPT: 0%

What do the screens show for `Cc1cc(C(=O)Nc2cc(S(C)(=O)=O)ccc2Cl)c(C)o1`?
ELG1 repair inh: 4%; IL-1B inflam inh: 5; TDP1 cell CPT: 24%; DT40 TDP1 no CPT: -1%

Results for O=S1(=O)CCO[C@H]2Cc3ccccc3[C@H]2N1Cc1ccccc1F ?
Gal4-VP16 FLuc: -5%; RORgamma inh: -21%; ELG1 repair inh: -19%; IL-1B inflam inh: -20; TDP1 cell CPT: 23µM*!; DT40 TDP1 no CPT: inconclusive

What do the screens show for `CC(C)C[C@@H](CC(=O)N[C@H](CC(=O)N[C@@H]1CCNC[C@H]1C(=O)N[C@H](CC(=O)N[C@@H](CCC(=O)O)CC(=O)O)Cc1c[nH]c2ccccc12)C(C)C)NC(=O)[C@@H]1CCCC[C@H]1N`?
Gal4-VP16 FLuc: 1%; RORgamma inh: 5%

What do the screens show for `COc1cc(/C=C2\SC(N3CCC(C)CC3)=NC2=O)ccc1O`?
Gal4-VP16 FLuc: -4%; RORgamma inh: -10%; ELG1 repair inh: inconclusive; IL-1B inflam inh: -56*; TDP1 cell CPT: -23%; DT40 TDP1 no CPT: inconclusive

How did FC(F)(F)c1nnc(-c2ccccc2)nc1Oc1ccc(Cl)cc1Cl do in these assays?
Gal4-VP16 FLuc: -2%; RORgamma inh: -8%; ELG1 repair inh: -4%; IL-1B inflam inh: -77*; TDP1 cell CPT: inconclusive; DT40 TDP1 no CPT: inconclusive

Results for COc1ccc(N(CC(=O)Nc2cc(OC)cc(OC)c2)S(=O)(=O)c2c(C)noc2C)cc1 ?
TDP1 cell CPT: 7.3µM*; DT40 TDP1 no CPT: 5.8µM*

What do the screens show for `O=C(c1ccc(-n2cccn2)cc1)N1CCN(c2ncccc2C(F)(F)F)CC1`?
Gal4-VP16 FLuc: 1%; RORgamma inh: 1%; ELG1 repair inh: inconclusive; IL-1B inflam inh: inactive; TDP1 cell CPT: inconclusive; DT40 TDP1 no CPT: inconclusive

How did Cc1nc2c(Cl)cc(Cl)cc2[nH]1 do in these assays?
Gal4-VP16 FLuc: inconclusive; RORgamma inh: inconclusive; ELG1 repair inh: -4%; IL-1B inflam inh: 7; TDP1 cell CPT: 0%; DT40 TDP1 no CPT: -20%

How did N#Cc1ccsc1NC(=O)CN1C(=O)NC2(CCCCC2)C1=O do in these assays?
IL-1B inflam inh: 20; TDP1 cell CPT: 2%; DT40 TDP1 no CPT: 21%

How did CCn1c(O)c(/C=N/N=C/c2ccccc2)c2ccc(C3=NNC(=O)CC3)cc21 do in these assays?
Gal4-VP16 FLuc: -5%; RORgamma inh: 22%; ELG1 repair inh: 26µM*; IL-1B inflam inh: inconclusive; TDP1 cell CPT: inconclusive; DT40 TDP1 no CPT: 18µM*
